WRN helicase inh: inhibitors of human WRN helicase. WRN helicase unwinding, fluorescent forked duplex, kinetic. Potency, µM (top dose mostly 114 µM), for the others: top-dose activity change, negative = inhibition, actives largely listed as inhibitors. 0.46% of 360,000 active. AID 651768; further: potency means the concentration at half of the fitted maximal effect; on the % scale 0 is the no-effect control and ±100 the full control effect; nearly all actives have a fitted effect of over 55% in size
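WRN at 20 nM final was preincubated with compound for 15 min at room temperature; reaction started with 100 nM forked duplex oligonucleotide carrying fluorophore and quencher plus 2 mM ATP (final). Unwinding followed kinetically by red fluorescence (ex 525/em 598 nm).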
Pol eta inh-1: blocks human DNA polymerase eta activity. Potency, µM (series often up to 114 µM), for inactives: top-dose activity change, negative = inhibition, most hits filed as inhibitors. recombinant Pol eta, fluorescent DNA replication assay. 1.2% of 390,000 active. Q9Y253; further: potency means the concentration at half of the fitted maximal effect; on the % scale 0 is the no-effect control and ±100 the full control effect
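Pol eta at 10 nM preincubated with compounds 15 min at room temperature; reaction started with fluorescent substrate (50 nM final) and read kinetically at 0 and 10 min.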
Pol iota inh: blocks human DNA polymerase iota activity | Q9UNA4 | Pol iota fluorescent replication assay, 10 min | 1% of 390,000 active | AID 588590 | Potency, µM (series often up to 115 µM), inactives show at the top dose activity, negative = inhibition, usual class: inhibitors; further: potency means the concentration at half of the fitted maximal effect
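Pol iota at 10 nM preincubated 15 min with compounds at room temperature; reaction started with fluorescent substrate, 50 nM final. Fluorescence read kinetically at 0 and 10 min; buffer-only wells as negative control.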
Pol kappa inh-1: inhibitors of human DNA polymerase kappa; purified Pol kappa, fluorescent DNA synthesis assay, 10 min; Q9UBT6; 0.53% of 400,000 active; Potency, µM (series often up to 107 µM), for the others: at the highest dose activity, negative = inhibition, usual class: inhibitors; further: potency means the concentration at half of the fitted maximal effect; on the % scale 0 is the no-effect control and ±100 the full control effect
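50 nM final substrate added after 15 min RT preincubation of 10 nM Pol kappa with compound; fluorescence read at 0 and 10 min.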
POLB inh: inhibitors of human DNA polymerase beta; P06746; Pol beta primer extension/strand displacement, fluorescence kinetic; Potency, µM (doses to about 114 µM), for inactives: at the highest dose activity change, negative = inhibition, hits mostly inhibitors; 1.3% of 340,000 active; AID 485314; further: potency means the concentration at half of the fitted maximal effect; on the % scale 0 is the no-effect control and ±100 the full control effect
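10 nM enzyme + cpd, 15 min RT; start with substrate 50 nM final; read 0 min and after 10 min RT. Corrected, normalized data; 4-parameter Hill curve fit.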
PI5P4Ka inh: inhibitors of human PI5P4K alpha | P48426 | PI5P4Kalpha enzyme, ADP-Glo luminescence, 60 min; stronger effect = lower value | max response, % | 1.2% of 330,000 active | AID 652105; active means max response of -50% or lower; inconclusive means between -30% and -50%; inactive means -30% or higher; further: value at the top dose of about 77 µM; on the % scale 0 is the no-effect control and ±100 the full control effect
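Controls without substrate or without enzyme flank wells where PI5P4Kalpha converts substrate using 5 microM ATP (final). Incubation lasts 60 minutes at room temperature; ADP formed is read by ADP-Glo luminescence.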
POLI cherry-pick: Human Pol iota inhibitor confirmatory assay; shares compounds with Pol kappa inh-1; Pol iota primer extension, TAMRA/BHQ fluorescence; Potency, µM, actives largely listed as inhibitors; 77% of 1,500 active; AID 720496; further: potency means the concentration at half of the fitted maximal effect
GALK confirm: confirmation of human galactokinase (GALK) inhibitors; shares compounds with Pol eta inh-1; 70% of 150 active; purified GALK, Kinase-Glo ATP depletion luminescence; Potency, µM (series often up to 115 µM), without a hit: at the top dose activity, negative = inhibition, actives largely listed as inhibitors
GALK redox cs: generates H2O2 by redox cycling, flagging GALK artifacts; Phenol red-HRP H2O2 redox cycling, absorbance 600 nm; AID 2035; shares compounds with Pol eta inh-1; Potency, µM (series often up to 115 µM), without a hit: at the highest dose activity change, negative = H2O2 signal, usual class: inhibitors; 40% of 150 active
HEK293 tox: HEK-293 cytotoxicity, GALK inhibitor secondary. shares compounds with Pol eta inh-1. Potency, µM (titrated, usually from 46.1 µM), inactives show at the highest dose activity change, negative = cytotoxicity, usual class: inhibitors. HEK-293 viability, ATP luminescence (CellTiter-Glo), 24/48 h. AID 2547. 10% of 170 active; further: potency means the concentration at half of the fitted maximal effect; on the % scale 0 is the no-effect control and ±100 the full control effect
Pol kappa inh-2: Pol kappa (human) inhibition, cherry-pick confirmation. shares compounds with Pol eta inh-1. purified Pol-kappa, fluorescent strand-displacement substrate. Potency, µM, hits mostly inhibitors. 76% of 920 active. AID 720501; further: potency means the concentration at half of the fitted maximal effect
Pol eta inh-2: Pol eta (human) inhibition, cherry-pick confirmation | Potency, µM, actives largely listed as inhibitors | AID 720502 | 64% of 2,600 active | Pol eta primer extension, TAMRA/BHQ fluorescence, 10 min | shares compounds with Pol eta inh-1; further: potency means the concentration at half of the fitted maximal effect
The depositor's hits bear a star; ? = inconclusive; . = no result given; [ ] = dose if it differs, or a comment. Only some compounds are listed: those with a hit (about 2.8% of all), similar ones and a draw of the others. Unless noted, the call rests on the fitted dose curve; in most records, active means well fitted curve in the direction sought with a large enough effect; inconclusive means small, poorly fitted or top-dose-only effect, or another doubt; inactive means no such curve, though single readings can be large; an effect the other way counts as inactive or inconclusive.

SMILES	WRN helicase inh	Pol eta inh-1	Pol iota inh	Pol kappa inh-1	POLB inh	PI5P4Ka inh	POLI cherry-pick	Pol eta inh-2	others
Cc1ccc(C)c(S(=O)(=O)/N=C2\C=C(NS(=O)(=O)c3ccccc3)C(=O)c3ccccc32)c1	-16%[11.6 µM]	?	?	-3%	-7%	-18	.	?
COc1ccccc1C(=O)NCCC(=O)N1CC=C(c2ccccc2)CC1	-4%	-2%	3%	-11%	.	7	.	.
CCCCn1c(=O)c2oc3ccccc3c2n(CC(=O)Nc2ccc(CC)cc2)c1=O	.	9%	6%	-7%	2%	.	.	.
Cc1cccn2c(=O)c3cc(C(=O)NCc4ccccc4)c(=N)n(CCOCCO)c3nc12	.	-5%	?	-13%	?	.	.	.
CCOC(=O)C1=C(C)N(C[C@@H]2CC[C@@H](Cc3ccc(-c4ccccc4)cc3)O2)C(=O)NC1c1ccc(SCc2ccco2)c([N+](=O)[O-])c1 (stereo partly drawn)	?	13µM*	?	?	.	-70*	60*	48*	Pol kappa inh-2=17*
O=c1cc(Br)c(O)c(Br)cc1Br	?	18µM*	4.5µM*	50µM*	.	?	?	60*
Cc1[nH][nH]c(=O)c1C(c1ccc(-c2ccc(C(=O)O)cc2)o1)c1c(C)[nH][nH]c1=O	?	?	4.5µM*	-34%	25µM*	?	60*	?
Cc1ccc(S(=O)(=O)/N=C2\C=C(Nc3cccc(C(=O)O)c3)C(=O)c3ccccc32)cc1	8%	32µM*	4µM*	3%	?	-12	75*	48*
Cc1nc(C)c(C(=O)N2CCCC(C(=O)c3cc(F)ccc3F)C2)s1 (stereo not drawn)	-15%	-24%	28%	-11%	-17%	2	.	.
Cc1nnc(NC(=O)CCSCCC(=O)Nc2nnc(C)s2)s1	50µM*	3.2µM*	18µM*	79µM*	28µM*	?	42*	27*	Pol kappa inh-2=21*
COc1ccc(CN2C(=O)N(c3ccccc3)C(=O)C2c2ccccc2)cc1COc1ccc(NC(C)=O)cc1 (stereo not drawn)	.	.	?	-1%	.	.	.	.
Cc1cc[n+](CCC2CCCCC2)c2ccccc12	.	.	38%	5%	.	.	.	.
O=C(COC(=O)/C=C/c1cccc(F)c1)Nc1ncccn1	-30%	28µM*	50µM*	?	-27%	-22	42*	48*
O=Cc1ccc2oc3nc4n(c(=O)c3c(=O)c2c1)CCCS4	20µM*	2.5µM*	7.9µM*	20µM*	8.9µM*	-73*	4.7*	11*	Pol kappa inh-2=8.4*
CC(C)(C)OC(=O)N1CCC(c2cc(=O)n3[nH]cc(C(=O)Nc4ccc(F)c(Cl)c4)c3n2)CC1	-2%	-1%	?	-11%	-21%	10	.	.
COc1ccc(C(=O)N/N=C/c2ccc(OC(=O)c3cccc4ccccc34)c([N+](=O)[O-])c2)cc1	-14%	?	?	?	11µM*	4	?	.	Pol kappa inh-2=67*
N#Cc1cn(CC(=O)N2CCCc3ccccc32)c2ccccc12	-1%	-23%	7%	-9%	42%	5	.	.
O=C(CSc1nnc(CNC(=O)c2ccccc2F)o1)NC1CCCC1	-5%	-19%	39%	4%	9%	2	.	.
COc1ccccc1NC(=O)C1=C(C)Nc2ncnn2C1c1ccc[nH]1 (stereo not drawn)	.	32µM*	79µM*	5%[60.1 µM]	16µM*	.	60*	60*
Cc1ccc(C)n1-c1cccc(C(=O)O)c1	.	.	.	.	1µM*	.	8.4*	0.17*	Pol kappa inh-2=?
COc1ccc(Cc2nc3ccccc3n2CC(=O)N/N=C/c2ccc(O)cc2)cc1OC	-8%	-11%	0%	-2%	3%[57.1 µM]	1	.	.
O=C(O)c1ccc(/C=N/NC(=O)c2cc(-c3ccc4c5c(cccc35)CC4)n[nH]2)cc1	?	25µM*	?	?	28µM*	-73*	60*	38*	Pol kappa inh-2=12*
Cc1c(NC(=O)Cc2ccc(F)cc2)cccc1-c1nc2cccnc2s1	.	-2%	?	-4%	?	.	.	.
O=C(COC(=O)Cc1cccc(C(F)(F)F)c1)NCc1ccco1	?	5µM*	?	45µM*	.	?	60*	30*	Pol kappa inh-2=24*
O=C(CSc1nnc(-c2cccc(S(=O)(=O)N3CCCC3)c2)n1-c1ccccc1)Nc1ccc(C(=O)O)cc1	50µM*	35µM*	?	?	32µM*	?	42*	43*
SMILES	WRN helicase inh	Pol eta inh-1	Pol iota inh	Pol kappa inh-1	POLB inh	PI5P4Ka inh	POLI cherry-pick	Pol eta inh-2	others
CCN(CC)c1ccc2c(c1)oc(=O)c1c(Cl)cc(=O)oc12	-9%[57.1 µM]	14µM*	14µM*	?	-15%	-9	?	?
Cc1cc(=O)oc2cc(OCC(=O)c3ccccc3)ccc12	-14%	-13%	143%	-5%	32%	1	.	.
C=CCn1c(=O)[nH]c2cc(C(=O)N3CCN(c4ccc(C(C)=O)cc4)CC3)ccc2c1=O	?	?	?	?	35µM*	.	47*	.
CCc1ccc(NC(=O)c2cc3nc(-c4ccc(C)cc4)cc(C(F)(F)F)n3n2)cc1	.	-10%	14%	-20%	3%	.	.	.
CC(C)c1ccc(NC(=O)COC(=O)CC2CCCC2)cc1	1%	-17%	7%	-22%	.	1	.	.
O=C(Nc1cccc(C(F)(F)F)c1)c1cc2ccc3cccnc3c2[nH]1	.	-12%	?	10%	30%	.	.	.
O=C1C2C(C(=O)N1/N=C/c1cc([N+](=O)[O-])c(O)cc1O)C1C=CC2C12CC2 (stereo not drawn)	?	10µM*	20µM*	50µM*	11µM*	-74*	42*	30*
Cc1ccc2nc(/C(C#N)=C/c3ccc(-c4ccc(F)cc4F)o3)[nH]c2c1	.	?	76%	-22%	?	.	.	.

From PubChem BioAssay
